Laboratory results reported in paper PMC5349851, “Combinatorial bZIP dimers display complex DNA-binding specificity landscapes”.

Assays:
Test in all cases: SELEX-seq (CSI, HT-SELEX, round 3); SELEX-seq: 1x PBS (10 mM phosphate, 137 mM NaCl, 2.7 mM KCl) pH 7.6, 2.5 mM DTT, 50 ng/ul poly dI-dC, 0.1% BSA, 50 nM biotinylated bZIP (1:3 with partner for heterodimers), 100 nM library, room temperature, 1 h, 3 rounds; high values mean tight binding
Details in all cases: protein: recombinant;recombinant; copies: 1;1; dsDNA, one strand shown
[1] = target: FOS;CEBPG (Homo sapiens;Homo sapiens, UniProt P01100;P53567 128-201;52-130, |)
[2] = target: JUN;ATF3 (Homo sapiens;Homo sapiens, UniProt P05412;P18847 243-316;77-150, |)
[3] = target: JUN;JUN (Homo sapiens;Homo sapiens, UniProt P05412;P05412 243-316;243-316, |)
[4] = target: ATF4;CEBPG (Homo sapiens;Homo sapiens, UniProt P18848;P53567 269-346;52-130, |)
[5] = target: ATF4;CEBPA (Homo sapiens;Homo sapiens, UniProt P18848;P49715 269-346;273-345, |)
[6] = target: ATF4;ATF4 (Homo sapiens;Homo sapiens, UniProt P18848;P18848 269-346;269-346, |)
[7] = target: T1, BATF3;ATF3 (Homo sapiens;Homo sapiens, UniProt Q9NR55;P18847 26-99;77-150, |)
T1 sequence 1: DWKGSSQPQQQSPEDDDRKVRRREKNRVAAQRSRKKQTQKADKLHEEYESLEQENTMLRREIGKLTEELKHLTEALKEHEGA
T1 sequence 2: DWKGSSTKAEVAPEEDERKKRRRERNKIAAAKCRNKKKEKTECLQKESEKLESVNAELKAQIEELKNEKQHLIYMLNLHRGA

[8] = target: BATF3;ATF4 (Homo sapiens;Homo sapiens, UniProt Q9NR55;P18848 26-99;269-346, |)
[9] = target: T2, BATF3;BATF3 (Homo sapiens;Homo sapiens, UniProt Q9NR55;Q9NR55 26-99;26-99, |)
T2 sequence 1: T1 sequence 1
T2 sequence 2: T1 sequence 1

[10] = target: T3, ATF2;ATF2 (Homo sapiens;Homo sapiens, UniProt P15336;P15336 343-417;343-417, |)
T3 sequence 1: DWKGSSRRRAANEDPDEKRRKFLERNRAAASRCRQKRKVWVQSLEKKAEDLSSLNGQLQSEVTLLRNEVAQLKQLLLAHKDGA
T3 sequence 2: T3 sequence 1

[11] = target: T4, JUNB;ATF3 (Homo sapiens;Homo sapiens, UniProt P17275;P18847 259-332;77-150, |)
T4 sequence 1: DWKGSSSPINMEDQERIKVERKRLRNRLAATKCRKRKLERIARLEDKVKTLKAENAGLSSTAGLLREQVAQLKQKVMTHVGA
T4 sequence 2: T1 sequence 2

[12] = target: T5, JUNB;CEBPG (Homo sapiens;Homo sapiens, UniProt P17275;P53567 259-332;52-130, |)
T5 sequence 1: T4 sequence 1
T5 sequence 2: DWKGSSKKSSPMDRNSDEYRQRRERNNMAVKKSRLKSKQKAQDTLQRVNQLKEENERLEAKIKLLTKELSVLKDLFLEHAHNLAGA

[13] = target: JUNB;JUN (Homo sapiens;Homo sapiens, UniProt P17275;P05412 259-332;243-316, |)
[14] = target: JUNB;ATF4 (Homo sapiens;Homo sapiens, UniProt P17275;P18848 259-332;269-346, |)
[15] = target: T6, JUNB;BATF3 (Homo sapiens;Homo sapiens, UniProt P17275;Q9NR55 259-332;26-99, |)
T6 sequence 1: T4 sequence 1
T6 sequence 2: T1 sequence 1

[16] = target: T7, JUNB;ATF2 (Homo sapiens;Homo sapiens, UniProt P17275;P15336 259-332;343-417, |)
T7 sequence 1: T4 sequence 1
T7 sequence 2: T3 sequence 1

[17] = target: T8, CEBPG;CEBPG (Homo sapiens;Homo sapiens, UniProt P53567;P53567 52-130;52-130, |)
T8 sequence 1: T5 sequence 2
T8 sequence 2: T5 sequence 2

[18] = target: CEBPA;CEBPA (Homo sapiens;Homo sapiens, UniProt P49715;P49715 273-345;273-345, |)
[19] = target: T9, XBP1;XBP1 (Homo sapiens;Homo sapiens, UniProt P17861;P17861 61-138;61-138, |)
T9 sequence 1: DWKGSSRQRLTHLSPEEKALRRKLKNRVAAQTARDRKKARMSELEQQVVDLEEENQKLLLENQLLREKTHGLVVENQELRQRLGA
T9 sequence 2: T9 sequence 1

[20] = target: T10, DBP;DBP (Homo sapiens;Homo sapiens, UniProt Q10586;Q10586 246-324;246-324, |)
T10 sequence 1: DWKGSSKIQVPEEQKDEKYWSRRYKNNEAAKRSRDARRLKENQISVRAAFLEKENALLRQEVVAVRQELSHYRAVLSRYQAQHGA
T10 sequence 2: T10 sequence 1

Sequence of JUN;ATF3 (P05412 other isoform, or with tags, fused parts or gaps |): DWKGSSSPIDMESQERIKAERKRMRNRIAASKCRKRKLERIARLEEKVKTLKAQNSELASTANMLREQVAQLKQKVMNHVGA
Sequence of JUNB;JUN (P05412 other isoform, or with tags, fused parts or gaps |): as above
Sequence of JUN;JUN (P05412 other isoform, or with tags, fused parts or gaps |, chain 1 of 2): as the sequence (P05412 other isoform, or with tags, fused parts or gaps |) above
Sequence of JUN;JUN (P05412 other isoform, or with tags, fused parts or gaps |, chain 2 of 2): as the sequence (P05412 other isoform, or with tags, fused parts or gaps |) above
Sequence of FOS;CEBPG (P01100 other isoform, or with tags, fused parts or gaps |): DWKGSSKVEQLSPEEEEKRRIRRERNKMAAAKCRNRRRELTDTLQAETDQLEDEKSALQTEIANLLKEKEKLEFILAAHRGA
Sequence of ATF4;CEBPG (P18848 other isoform, or with tags, fused parts or gaps |): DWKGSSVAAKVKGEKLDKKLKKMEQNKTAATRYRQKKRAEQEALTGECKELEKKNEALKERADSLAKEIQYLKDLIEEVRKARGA
Sequence of ATF4;CEBPA (P18848 other isoform, or with tags, fused parts or gaps |, chain 1 of 2): as the sequence (P18848 other isoform, or with tags, fused parts or gaps |) above
Sequence of ATF4;CEBPA (P49715 other isoform, or with tags, fused parts or gaps |, chain 2 of 2): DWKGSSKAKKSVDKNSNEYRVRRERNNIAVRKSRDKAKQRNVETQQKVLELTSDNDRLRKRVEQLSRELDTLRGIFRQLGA
Sequence of CEBPA;CEBPA (P49715 other isoform, or with tags, fused parts or gaps |, chain 1 of 2): as the sequence (P49715 other isoform, or with tags, fused parts or gaps |, chain 2 of 2) above
Sequence of CEBPA;CEBPA (P49715 other isoform, or with tags, fused parts or gaps |, chain 2 of 2): as above
Sequence of JUNB;ATF4 (P18848 other isoform, or with tags, fused parts or gaps |): as the sequence (P18848 other isoform, or with tags, fused parts or gaps |) above
Sequence of ATF4;ATF4 (P18848 other isoform, or with tags, fused parts or gaps |, chain 1 of 2): as the sequence (P18848 other isoform, or with tags, fused parts or gaps |) above
Sequence of ATF4;ATF4 (P18848 other isoform, or with tags, fused parts or gaps |, chain 2 of 2): as the sequence (P18848 other isoform, or with tags, fused parts or gaps |) above

| Sequence | binding signal [1] | binding signal [2] | binding signal [3] | binding signal [4] | binding signal [5] | binding signal [6] | binding signal [7] | binding signal [8] | binding signal [9] | binding signal [10] | binding signal [11] | binding signal [12] | binding signal [13] | binding signal [14] | binding signal [15] | binding signal [16] | binding signal [17] | binding signal [18] | binding signal [19] | binding signal [20] |
| --- | --- | --- | --- | --- | --- | --- | --- | --- | --- | --- | --- | --- | --- | --- | --- | --- | --- | --- | --- | --- |
| CCTGACGTCA | 0.0189 relative CSI intensity (max = 1) | 0.177 relative CSI intensity (max = 1) | 0.0544 relative CSI intensity (max = 1) | 0.0346 relative CSI intensity (max = 1) | 0.127 relative CSI intensity (max = 1) | 0.0219 relative CSI intensity (max = 1) | 0.0499 relative CSI intensity (max = 1) | 0.0241 relative CSI intensity (max = 1) | 0.0069 relative CSI intensity (max = 1) | 0.144 relative CSI intensity (max = 1) | 0.031 relative CSI intensity (max = 1) | 0.00362 relative CSI intensity (max = 1) | 0.0172 relative CSI intensity (max = 1) | 0.0113 relative CSI intensity (max = 1) | 0.0239 relative CSI intensity (max = 1) | 0.0143 relative CSI intensity (max = 1) |  |  |  |  |
| ATGACGTAAT | 0.482 relative CSI intensity (max = 1) | 0.313 relative CSI intensity (max = 1) | 0.091 relative CSI intensity (max = 1) | 0.652 relative CSI intensity (max = 1) | 0.695 relative CSI intensity (max = 1) | 0.00204 relative CSI intensity (max = 1) | 0.0292 relative CSI intensity (max = 1) | 0.048 relative CSI intensity (max = 1) | 0.0127 relative CSI intensity (max = 1) | 0.289 relative CSI intensity (max = 1) | 0.166 relative CSI intensity (max = 1) | 0.17 relative CSI intensity (max = 1) | 0.0997 relative CSI intensity (max = 1) | 0.0439 relative CSI intensity (max = 1) | 0.0919 relative CSI intensity (max = 1) | 0.151 relative CSI intensity (max = 1) | 0.0508 relative CSI intensity (max = 1) | 0.0784 relative CSI intensity (max = 1) | 0.00422 relative CSI intensity (max = 1) | 0.487 relative CSI intensity (max = 1) |
| ATGATGCAAT | 0.64 relative CSI intensity (max = 1) | 0.136 relative CSI intensity (max = 1) | 0.00263 relative CSI intensity (max = 1) | 0.965 relative CSI intensity (max = 1) | 1 relative CSI intensity (max = 1) |  | 0.00189 relative CSI intensity (max = 1) | 0.00441 relative CSI intensity (max = 1) |  | 0.00515 relative CSI intensity (max = 1) |  | 0.252 relative CSI intensity (max = 1) | 0.0548 relative CSI intensity (max = 1) |  | 0.00368 relative CSI intensity (max = 1) |  | 0.133 relative CSI intensity (max = 1) | 0.124 relative CSI intensity (max = 1) |  | 0.00594 relative CSI intensity (max = 1) |
